DAT uptake mod = human DAT dopamine uptake with cocaine, either direction; Q01959; LLC-PK1 hDAT cells, [14C]-dopamine uptake with cocaine IC80; actives deviate in either direction; B-score at 10 µM; 110,000 compounds, 1.3% hits;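 active = Z score or B-score, a plate-position-corrected score, falls beyond the plate's 99.7% confidence bounds, in either direction; inactive = both scores lie inside the 99.7% bounds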
Target sequence (Q01959 whole entry, looked up): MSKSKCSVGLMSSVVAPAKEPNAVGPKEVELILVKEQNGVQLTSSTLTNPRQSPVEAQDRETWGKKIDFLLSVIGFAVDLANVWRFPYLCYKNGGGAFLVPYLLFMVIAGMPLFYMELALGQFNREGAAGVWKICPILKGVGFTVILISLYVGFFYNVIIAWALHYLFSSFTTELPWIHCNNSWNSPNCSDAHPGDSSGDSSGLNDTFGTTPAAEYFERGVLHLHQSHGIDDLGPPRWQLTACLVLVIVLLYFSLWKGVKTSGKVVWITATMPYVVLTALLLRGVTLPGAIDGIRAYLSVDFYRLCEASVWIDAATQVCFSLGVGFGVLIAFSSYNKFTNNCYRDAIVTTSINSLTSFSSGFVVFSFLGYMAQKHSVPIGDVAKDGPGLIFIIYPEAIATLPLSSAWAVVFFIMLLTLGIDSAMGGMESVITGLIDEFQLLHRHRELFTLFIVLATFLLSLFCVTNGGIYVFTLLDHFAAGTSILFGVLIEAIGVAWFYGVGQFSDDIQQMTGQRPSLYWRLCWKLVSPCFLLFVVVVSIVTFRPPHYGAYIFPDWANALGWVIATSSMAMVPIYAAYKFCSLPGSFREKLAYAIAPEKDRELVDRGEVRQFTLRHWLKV
Smad3 inh = inhibitors of human Smad3 transcription factor binding. P84022. TR-FRET Smad3/Dy647-FoxH1 peptide binding, europium anti-His. inhibition, % at 25 µM. 88,000 compounds, 0.29% hits. AID 630;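 active = compounds that reduce the energy-transfer binding signal between the protein and its labelled peptide by more than half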
Cav3 T inh = human Cav3.2 channel inhibition, primary screen. O95180. Cav3.2-expressing cells, Fluo-4 calcium fluorescence FDSS; hits give low values. B-score at 10 µM. 100,000 compounds, 4% hits;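 active = single-dose well whose peak fluorescence ratio is a statistical outlier from its plate by either plate-standardised score or position-corrected B-score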
PostGolgi ctrl = yeast control strain growth, post-Golgi counter-screen | efflux-deficient yeast background strain, growth absorbance A615, 16 h | inhibition, % at 10 µM | 98,000 compounds, 5% hits | AID 738
PostGolgi yeast = growth inhibition of a yeast mutant, post-Golgi transport screen; post-Golgi transport phenotypic cell assay; inhibition, % at 10 µM; 98,000 compounds, 0.9% hits;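 note: yeast cells grown in 1536-well plates; yeast grown about 18 h at 30C before absorbance read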
TNAP act DEA = activates human TNAP at intermediate phosphate acceptor concentration | purified TNAP, CDP-star luminescence, 100 mM DEA, 30 min; hits give high values; scale: 0 levamisole-inhibited, 1 vehicle-only enzyme | activation factor at 20 µM | 64,000 tested, under 10 active;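 active = activation factor of at least 2 at 20 µM, relative to controls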
A number is an active result; i = inactive; nt = no result shown. The list is not random: actives were taken first. Their share in the collection is about 8.7%. Cut-off read from the data, not from the text of the source, unless noted: active = inhibition above about 30%; inactive = the rest.

SMILES	DAT uptake mod	Smad3 inh	Cav3 T inh	PostGolgi ctrl	PostGolgi yeast	TNAP act DEA
O=C(Nc1ccc(Cl)cc1F)C1CCN(S(=O)(=O)c2cccnc2)CC1	i	i	i	i	i	i
CCn1c(COc2ccccc2)nnc1SCC(=O)NC1CCCCC1	i	i	i	i	i	i
Cc1ccc(CCNC(=O)C23CN(Cc4ccccc4)CC2C(c2ccc([N+](=O)[O-])cc2)=NO3)cc1 (stereo not given)	i	nt	i	i	i	nt
Cc1ccc(OCC(=O)Nc2ccc3c(c2)nc2n3CCOC2)cc1	i	i	i	i	i	i
Cc1cc(C)n(C(=O)CN2C(=O)CCC2=O)n1	i	i	i	i	i	i
C=CCn1cc(/C=N\NC(=O)c2cc3c(ccc4ccccc43)o2)c2ccccc21	i	nt	i	35	i	nt
Fc1ccc(Nc2ncnc3sc4c(c23)CCC4)cc1	i	nt	i	40.0	i	nt
COc1cccc(OCCn2cc(C(=O)c3ccco3)c3ccccc32)c1	i	i	i	i	i	i
Cc1cc(C)c(C)c(OCc2nc(-c3cccnc3)no2)c1	i	i	i	i	i	i
O=C(CC(NS(=O)(=O)c1ccc(Cl)cc1)c1ccco1)N1CCc2ccccc21 (stereo not given)	i	i	-4.3	i	i	nt
COc1ccccc1-c1cc(C(F)(F)F)nc(S(=O)(=O)CCCC(=O)NC(C)C)n1	i	nt	i	42.5	i	i
O=C(COc1ccc2ccccc2c1)NCCn1ccc2ccccc21	i	i	i	47.5	i	nt
CC(C)N1C(=O)C(Cc2nc3ccccc3c(=O)n2-c2ccccc2)c2ccccc21 (stereo not given)	i	nt	i	i	i	nt
Cc1cc(NS(=O)(=O)c2ccc(C3CCCCC3)cc2)no1	i	i	i	34	i	i
Cc1ccc(NC(=O)C(Cc2ccccc2)N2C(=O)C3C4CCC(C4)C3C2=O)cc1Cl (stereo not given)	i	nt	-5.8	i	i	nt
O=S(=O)(O)c1ccc2c(N=Nc3cccc4ccccc34)c(O)c(S(=O)(=O)O)cc2c1	nt	i	nt	nt	nt	nt
O=C1CC(c2cc3c(cc2Br)OCO3)C2=C(CCCC2=O)N1 (stereo not given)	nt	i	nt	i	i	i
CCOc1cc(CN2CCN(c3cccc(C(F)(F)F)c3)CC2)ccc1OC	i	i	-4.4	i	i	nt
O=S(=O)(Nc1ccc(-n2cccc2)cc1)c1ccc(Cl)cc1Cl	i	nt	i	67	i	nt
CCOc1ccccc1C(=O)N1c2ccccc2Sc2ccccc21	i	nt	-5.6	42	i	nt
Nc1nc(-c2ccc3c(c2)CCCC3)cs1	i	i	i	i	i	i
COc1cc2c(C(=O)N3CCN(C4CCCCC4)CC3)cn(CC(C)C)c(=O)c2cc1OC	i	i	i	i	i	i
N#CCCN1CCN(C(=S)c2ccc(-c3cccc(Cl)c3)o2)CC1	2.4	i	i	i	i	i
CCCCNC(=S)NC(=O)c1ccc([N+](=O)[O-])cc1	i	nt	i	i	i	nt
C=CCN(CC=C)c1cnn(-c2nc3ccccc3[nH]2)c(=O)c1Cl	i	nt	i	i	i	nt
SMILES	DAT uptake mod	Smad3 inh	Cav3 T inh	PostGolgi ctrl	PostGolgi yeast	TNAP act DEA
CCOC(=O)C1CCCN(c2ncnc3c2oc2ccccc23)C1 (stereo not given)	i	i	i	32.7	i	i
N#Cc1cn(CCOc2ccccc2F)c2ccccc12	i	i	i	57.9	i	i
CC(C)Cn1c(CN2C(=O)c3ccccc3C2=O)nc2ccccc2c1=O	i	i	nt	i	i	i
O=C(NCc1ccccc1)c1noc2c1CCCC2	i	i	i	i	i	i
CC(C)N1C(=O)/C(=C/c2nc3ccccc3c(=O)n2-c2ccccc2)c2ccccc21	i	nt	i	31	i	nt
COc1ccc(-c2nn(-c3ccccc3)cc2/C=N/N2C(=O)CSC2=S)cc1	i	i	i	85	86	nt
N#CC(C(=O)Nc1cccc(Cl)c1)=C1Nc2ccccc2N1	i	i	i	i	i	i
c1cc2c(cc1-c1cnc3n1CCC3)OCCO2	i	i	i	37	i	i
C#Cc1ccc([C@H]2C=C(C(=O)N3CCN(Cc4ccccc4)CC3)O[C@@H](OCC)[C@@H]2CCCO)cc1	2.7	nt	i	nt	nt	nt
CCC(C)(C)n1nnnc1CN1CCC(NC(=O)c2ccc(Br)cc2)CC1	1.8	i	i	nt	nt	nt
CCN(CC)C(=O)CSC1=Nc2ccccc2C2=NC(Cc3c[nH]c4ccccc34)C(=O)N12 (stereo not given)	i	i	i	34	i	i
Cc1c(Cl)c([N+](=O)[O-])nn1Cc1ccc(C(=O)N/N=C\c2cccc(Br)c2)o1	i	nt	-6.4	i	67	nt
Cc1cc(NC(=O)CSc2ccc3ccccc3c2)no1	i	i	i	i	i	nt
Cc1ccc(C(=O)N2CCC(C(N)=O)CC2)cc1C	i	i	i	i	i	i
COc1ccc(S(=O)(=O)N2CCCC(C(=O)NC3CCCCC3)C2)cc1 (stereo not given)	i	i	i	31.6	i	i
COc1cccc(C2C3(C#N)C(N)=NC(OC)(OC)C23C#N)c1 (stereo not given)	i	i	i	i	i	nt
CCOC(=O)c1cnc2scnn2c1=O	i	i	nt	37.0	i	i
CN(C)C(=O)N1CCC(C(=O)NCc2ccccc2)CC1	i	i	i	38	i	i
Nc1n[nH]c2c1C1(CCCCC1)Cc1ccccc1-2	i	i	i	42	i	i
Cc1cc(NS(=O)(=O)c2ccc(NC(=O)c3ccco3)cc2)no1	2.7	i	i	i	i	i
CCSc1nc2c(c(=O)n1Cc1ccccc1)SC(C)C2 (stereo not given)	i	i	i	33	i	nt
O=S(=O)(c1ccc(SCCO)nc1)N1CCCC1	i	i	i	i	i	i
Cc1ccc(CCN2CC(C(=O)N3CCN(c4ccc(F)cc4)CC3)CC2=O)cc1 (stereo not given)	i	i	i	i	i	nt
O=C(Nc1ccc(Cl)cc1)c1cccs1	i	i	i	i	i	nt
CC(NC(=O)Cn1c(=O)[nH]c2ccsc2c1=O)C12CC3CC(CC(C3)C1)C2 (stereo not given)	i	i	i	i	i	nt
SMILES	DAT uptake mod	Smad3 inh	Cav3 T inh	PostGolgi ctrl	PostGolgi yeast	TNAP act DEA
CC(C)N(CCNS(=O)(=O)c1ccc(Cl)cc1)C(C)C	3	nt	i	i	i	nt
O=C(c1sc2ccccc2c1Cl)N(Cc1ccccc1)C1CCS(=O)(=O)C1 (stereo not given)	i	i	i	i	i	nt
Cc1cccc(OCCCSc2nc3ccccc3[nH]2)c1	i	nt	-8.1	34	i	nt
O=C(CN1CCN(c2ccccc2F)CC1)c1c[nH]c2ccccc12	nt	nt	nt	i	i	nt
CCOC(=O)N1CCN(CC(O)COc2c(OC)cccc2OC)CC1 (stereo not given)	i	nt	i	i	i	i
Cn1c(SCC(=O)NCc2ccc3c(c2)OCO3)nnc1-c1cc2ccccc2cc1O	i	i	i	i	i	i
O=C(CSc1ccc(-c2nc3ccccc3[nH]2)cn1)N1CCN(C(=O)c2ccco2)CC1	i	i	i	i	i	i

From PubChem
